According to paper PMC10726135, “HNF4α isoforms regulate the circadian balance between carbohydrate and lipid metabolism in the liver”:
Whole data set: some 18,000 sequences, median “log2 normalized intensity” near 0.36, cut for the highest 2% near 7.3. Many of the other results were omitted from the sample, so the highest values are more common in it than they were.

Molecular target: T1, HNF4alpha8 (COS-7 nuclear extract) (Homo sapiens, UniProt P41235-5 1-452)
T1 sequence: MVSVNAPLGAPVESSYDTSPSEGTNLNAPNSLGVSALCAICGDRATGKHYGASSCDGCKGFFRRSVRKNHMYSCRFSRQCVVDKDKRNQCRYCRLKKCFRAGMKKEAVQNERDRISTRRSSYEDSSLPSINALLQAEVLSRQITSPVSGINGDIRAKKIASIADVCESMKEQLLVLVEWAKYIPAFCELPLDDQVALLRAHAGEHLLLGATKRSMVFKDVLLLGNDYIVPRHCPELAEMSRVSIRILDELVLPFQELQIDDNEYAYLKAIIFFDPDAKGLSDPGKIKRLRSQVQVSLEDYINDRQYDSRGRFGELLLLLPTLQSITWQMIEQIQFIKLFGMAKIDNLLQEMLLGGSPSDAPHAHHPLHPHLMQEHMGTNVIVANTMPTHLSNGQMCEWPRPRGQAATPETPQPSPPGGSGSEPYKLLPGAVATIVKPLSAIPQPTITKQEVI
Assay: protein-binding microarray; COS-7 nuclear extract on double-stranded Agilent 4x180k PBM; binding buffer, salt, pH and temperature not given in the material; high values mean tight binding
Details: chain copies: 2; label: 3' end of strand 1 on the slide; dsDNA, one strand shown
Method in brief: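 Binding signal was defined as the normalized, background-corrected gProcessedSignal reported by Agilent software. It came from nuclear extracts of COS-7 cells transiently transfected with a human HNF4α isoform expression vector, applied to a custom Agilent SurePrint G3 4x180k array. That array held ~44,000 test sequences in quadruplicate as double-stranded ~60-nt oligonucleotides, and bound HNF4α was imaged at 2-µm resolution on an Agilent G2565CA scanner.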

Sequence | binding signal [log2 normalized intensity]
GACTCATCTCCAAACGAGACTTTGGACTTTGCCTAGGGAGATTAGAGTATCGGTCGA | 9.58
TTGGACTCTGCCACTGGTTTGCACACACCAGCCTAGGGAGATTAGAGTATCGGTCGA | 1.94
ATGTGCCCTTTGGACAGAAATATCAGCAAGGCCTAGGGAGATTAGAGTATCGGTCGA | 3.43
AAGGTCACTAATTGGAAGCTCTTTCCCTCCGCCTAGGGAGATTAGAGTATCGGTCGA | 0.732
CTTCTTTGAAAGTTTGGTGGACTTTGGCCGGCCTAGGGAGATTAGAGTATCGGTCGA | 10.1
TAATCAGAGCAGGAATTCTGATCTTTGACCGCCTAGGGAGATTAGAGTATCGGTCGA | 7.96
CTATTTCTGACCTTTGCACCAGAGATAATAGCCTAGGGAGATTAGAGTATCGGTCGA | 6.97
AAAGGGCAAAGGTCAGCTCATTCCCTAGGGGCCTAGGGAGATTAGAGTATCGGTCGA | 6.71
AGATGACCTTTGCCCTTGACTTTTTGTGGGGCCTAGGGAGATTAGAGTATCGGTCGA | 7.72
CCAATTATTGCGAGTTTAGGAGGGTTCCTGGCCTAGGGAGATTAGAGTATCGGTCGA | -0.0269
AGTGCCATGTAATCAAACTGAACTTTGAAAGCCTAGGGAGATTAGAGTATCGGTCGA | 4.48
TCTTTTTAATCAATAATCTTTGCCCTTGAAGCCTAGGGAGATTAGAGTATCGGTCGA | 3.49
GAGACAGCTCCACAGCTGGACTTTGGCTGCGCCTAGGGAGATTAGAGTATCGGTCGA | 6.17
TGGTGCTATGTCCCTGACTGTGTGGCTTGCGCCTAGGGAGATTAGAGTATCGGTCGA | 0.908
ATGAACTTTGACCCACCTACATTGATATTCGCCTAGGGAGATTAGAGTATCGGTCGA | 5.5
CTCATTCCTATTCGGTGCTGACCTTTGTTCGCCTAGGGAGATTAGAGTATCGGTCGA | 8.62
TCAGAGCTTGAAAAGTCTTTCTGCCAAAGTGCCTAGGGAGATTAGAGTATCGGTCGA | 0.513
GAGAGAGAGAGAGGTGGGCAAAGGTCTCAAGCCTAGGGAGATTAGAGTATCGGTCGA | 3.68
TTCCACTGACTTGCAACCTTTGCCCTGTTGGCCTAGGGAGATTAGAGTATCGGTCGA | 7.2
TTCAGGCAGGAATGCTGAACAATTGATTTAGCCTAGGGAGATTAGAGTATCGGTCGA | -0.858
CACCTTCTTTCTCCCAGAGGTCGATCTGATGCCTAGGGAGATTAGAGTATCGGTCGA | 2.25
CACTGGCTCTGGGGTCAAAGTCCCCTGAGCGCCTAGGGAGATTAGAGTATCGGTCGA | 7.66

Sequence | binding signal [log2 normalized intensity]
ACCGACCTTTGGTTCCTGAACTCAAACCCCGCCTAGGGAGATTAGAGTATCGGTCGA | 3.35
TCTTCTCAGTGTTTTGGGTCCTACAGAACCGCCTAGGGAGATTAGAGTATCGGTCGA | 0.643
GACAGCTGGGCCCTGCCTGACCTGCCCTTTGCCTAGGGAGATTAGAGTATCGGTCGA | 5.01
ATTTCTAGGTTTGATCTTTGCCCTACAATTGCCTAGGGAGATTAGAGTATCGGTCGA | 6.36
GCAAACCTGCCCTTTGCTCCAGAGGAAGATGCCTAGGGAGATTAGAGTATCGGTCGA | 3.81
CTTTCATCTTTGCGGTGAGCATTTGTTTAGGCCTAGGGAGATTAGAGTATCGGTCGA | 0.99
AGGATGGGCCATGACCTTTACCCCCATTTGGCCTAGGGAGATTAGAGTATCGGTCGA | 8.39
ATCTGTATCAGCCTGTGACAAAGTCCATCTGCCTAGGGAGATTAGAGTATCGGTCGA | 5.65
GGCGTGGACTTCGCTCCGCCGCTAGGTGGCGCCTAGGGAGATTAGAGTATCGGTCGA | 3.13
TGGACCATTGCTGACCTTGCCTCTGTGCTCGCCTAGGGAGATTAGAGTATCGGTCGA | 1.8
TGGAATCCAAAGTATTTTCTGTCTAGGTGCGCCTAGGGAGATTAGAGTATCGGTCGA | 0.637
AAGACTTTGGACTTTGGACCTGAGGCTTTTGCCTAGGGAGATTAGAGTATCGGTCGA | 10.3
ACACCAGGCCCTCGGCATCATGCCCTTTGGGCCTAGGGAGATTAGAGTATCGGTCGA | 4.63
AGGTGAATGTACAAAGGTCAACGGCACAAGGCCTAGGGAGATTAGAGTATCGGTCGA | 5.02
TTTTAATTAGAACTGTAATTGAGTAACCAGGCCTAGGGAGATTAGAGTATCGGTCGA | 0.406
TGCCAAGGAGCCTCTGCAACCTTTGCTCTCGCCTAGGGAGATTAGAGTATCGGTCGA | 6.62
AATCAACCTTTGATCGTTTGCATGCAGGGCGCCTAGGGAGATTAGAGTATCGGTCGA | 3.98
ACAACCAGGGAGATGTGAGCGACCTTTGCAGCCTAGGGAGATTAGAGTATCGGTCGA | 4.55
TCTGATACATTGGACAACTGTACTTTGGACGCCTAGGGAGATTAGAGTATCGGTCGA | 8.02
TGTGCTGCCCCCGATAGCACTATTAGTCTTGCCTAGGGAGATTAGAGTATCGGTCGA | 3.06
AGGTTCCTCGCCTATGGTATGTATGGAATGGCCTAGGGAGATTAGAGTATCGGTCGA | 2.2
TTTATGACCTTTGACTGCAGAAGATAAGAAGCCTAGGGAGATTAGAGTATCGGTCGA | 4.5
